# Assay results as given in the supplement of paper PMC4022240.
# ± gives the standard deviation.
# T1: HaloTag-ATRX ADD domain (163-292)
# T1 chain: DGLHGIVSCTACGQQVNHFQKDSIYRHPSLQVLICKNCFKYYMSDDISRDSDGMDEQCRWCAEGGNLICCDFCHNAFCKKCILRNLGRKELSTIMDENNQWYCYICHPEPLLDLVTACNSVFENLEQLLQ
# How the values were obtained:
# Test in all cases: peptide microarray binding signal (635 nm), min-max normalized on array (fraction of array maximum); higher = stronger binding
# Conditions in all cases: peptide region: H2A 1-13
# [1] = biological target: T1, HaloTag-ATRX ADD domain (163-292)
# Protocol: (§1)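 Histone 13-mer peptides were synthesized as cellulose conjugates with a C-terminal 20-atom PEG linker and printed in triplicate on nitrocellulose. The sequence given is the unmodified backbone; PTMs (Kme1/2/3, Kac, Sph/Tph, Rme/Rme2a/Rme2s, Rcit) are listed in the label and the 'peptide modifications' condition. Slides were probed at 4 °C for 1 h with biotin-labelled (HQ)5-HaloTag reader fusions (ATRX-ADD, ING2-PHD) then streptavidin-Alexa647, or with rabbit histone antibodies then anti-rabbit Alexa647. The mean 635 nm signal of the triplicate spots was scaled 0-1 between the lowest and highest values on each array.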
# [2] = biological target: HaloTag-ING2 PHD (mouse Ing2 200-280)
# Protocol: as §1
# [3] = biological target: anti-H3K4me3 antibody ab8580
# Protocol: as §1
# [4] = biological target: anti-H3K9me3 antibody ab8898
# Protocol: as §1
# [5] = peptide modifications: H2AR3me2s, binder concentration: 1:2,000 dilution
# [6] = peptide modifications: H2AR3me2s, binder concentration: 1:10,000 dilution
# [7] = peptide modifications: H2AS1ph H2AR3me2s, binder concentration: 1:2,000 dilution
# [8] = peptide modifications: H2AS1ph H2AR3me2s, binder concentration: 1:10,000 dilution
# [9] = peptide modifications: H2AK5ac, binder concentration: 1:2,000 dilution
# [10] = peptide modifications: H2AK5ac, binder concentration: 1:10,000 dilution
# [11] = peptide modifications: H2AR3cit, binder concentration: 1:2,000 dilution
# [12] = peptide modifications: H2AR3cit, binder concentration: 1:10,000 dilution
# [13] = peptide modifications: H2AR3me1 H2AK5ac, binder concentration: 1:2,000 dilution
# [14] = peptide modifications: H2AR3me1 H2AK5ac, binder concentration: 1:10,000 dilution
# [15] = peptide modifications: H2AK9ac, binder concentration: 1:2,000 dilution
# [16] = peptide modifications: H2AK9ac, binder concentration: 1:10,000 dilution
# [17] = peptide modifications: H2AR3me2a, binder concentration: 1:2,000 dilution
# [18] = peptide modifications: H2AR3me2a, binder concentration: 1:10,000 dilution
# [19] = peptide modifications: H2AS1ph H2AK9ac, binder concentration: 1:2,000 dilution
# [20] = peptide modifications: H2AK5ac H2AK9ac, binder concentration: 1:2,000 dilution
# [21] = peptide modifications: H2AK5ac H2AK9ac, binder concentration: 1:10,000 dilution
# [22] = peptide modifications: H2AR3me2s H2AK5ac, binder concentration: 1:2,000 dilution
# [23] = peptide modifications: H2AR3me2s H2AK5ac, binder concentration: 1:10,000 dilution
binder,measurement,setting,value
SGRGKQGGKARAK [H2A 1-13 S G Rme2s G K Q G G K A R A K],peptide microarray binding signal,"[1]; peptide modifications: H2AR3me2s, binder concentration: 50 nM",0.00696 ± 0.0016
same,peptide microarray binding signal,"[1]; peptide modifications: H2AR3me2s, binder concentration: 500 nM",0.0101 ± 0.00014
same,peptide microarray binding signal,"[2]; peptide modifications: H2AR3me2s, binder concentration: 10 nM",0.00519 ± 0.00018
same,peptide microarray binding signal,"[2]; peptide modifications: H2AR3me2s, binder concentration: 100 nM",0.00893 ± 0.00025
same,peptide microarray binding signal,[3]; [5],0.00108 ± 4.1e-05
same,peptide microarray binding signal,[3]; [6],0.00183 ± 9.6e-05
same,peptide microarray binding signal,[4]; [5],0.000755 ± 7.7e-05
same,peptide microarray binding signal,[4]; [6],0.000923 ± 2.5e-05
SGRGKQGGKARAK [H2A 1-13 Sph G Rme2s G K Q G G K A R A K],peptide microarray binding signal,"[1]; peptide modifications: H2AS1ph H2AR3me2s, binder concentration: 50 nM",0.00357 ± 5.8e-05
same,peptide microarray binding signal,"[1]; peptide modifications: H2AS1ph H2AR3me2s, binder concentration: 500 nM",0.00752 ± 0.00025
same,peptide microarray binding signal,"[2]; peptide modifications: H2AS1ph H2AR3me2s, binder concentration: 10 nM",0.00257 ± 5e-05
same,peptide microarray binding signal,"[2]; peptide modifications: H2AS1ph H2AR3me2s, binder concentration: 100 nM",0.00482 ± 0.0003
same,peptide microarray binding signal,[3]; [7],0.000378 ± 3.9e-06
same,peptide microarray binding signal,[3]; [8],0.000571
same,peptide microarray binding signal,[4]; [7],0.000317 ± 9.6e-06
same,peptide microarray binding signal,[4]; [8],0.000577 ± 6.2e-06
SGRGKQGGKARAK [H2A 1-13 S G R G Kac Q G G K A R A K],peptide microarray binding signal,"[1]; peptide modifications: H2AK5ac, binder concentration: 50 nM",0.00288 ± 4.3e-05
same,peptide microarray binding signal,"[1]; peptide modifications: H2AK5ac, binder concentration: 500 nM",0.0061 ± 0.00049
same,peptide microarray binding signal,"[2]; peptide modifications: H2AK5ac, binder concentration: 10 nM",0.00239 ± 2.4e-05
same,peptide microarray binding signal,"[2]; peptide modifications: H2AK5ac, binder concentration: 100 nM",0.005528 ± 4.3e-05
same,peptide microarray binding signal,[3]; [9],0.000378 ± 1e-05
same,peptide microarray binding signal,[3]; [10],0.000399
same,peptide microarray binding signal,[4]; [9],0.000227 ± 4.1e-06
same,peptide microarray binding signal,[4]; [10],0.000577 ± 6.2e-06
SGRGKQGGKARAK [H2A 1-13 S G Rcit G K Q G G K A R A K],peptide microarray binding signal,"[1]; peptide modifications: H2AR3cit, binder concentration: 50 nM",0.00257 ± 6.9e-05
same,peptide microarray binding signal,"[1]; peptide modifications: H2AR3cit, binder concentration: 500 nM",0.00614 ± 6.4e-05
same,peptide microarray binding signal,"[2]; peptide modifications: H2AR3cit, binder concentration: 10 nM",0.00137 ± 3.3e-05
same,peptide microarray binding signal,"[2]; peptide modifications: H2AR3cit, binder concentration: 100 nM",0.00262 ± 0.0002
same,peptide microarray binding signal,[3]; [11],0.000245 ± 2.6e-06
same,peptide microarray binding signal,[3]; [12],0.000514 ± 5.5e-06
same,peptide microarray binding signal,[4]; [11],0.000181
same,peptide microarray binding signal,[4]; [12],0.000404 ± 4.4e-06
SGRGKQGGKARAK [H2A 1-13 S G Rme G Kac Q G G K A R A K],peptide microarray binding signal,"[1]; peptide modifications: H2AR3me1 H2AK5ac, binder concentration: 50 nM",0.00467 ± 0.00064
same,peptide microarray binding signal,"[1]; peptide modifications: H2AR3me1 H2AK5ac, binder concentration: 500 nM",0.00424 ± 0.00012
same,peptide microarray binding signal,"[2]; peptide modifications: H2AR3me1 H2AK5ac, binder concentration: 10 nM",0.002507 ± 1.4e-05
same,peptide microarray binding signal,"[2]; peptide modifications: H2AR3me1 H2AK5ac, binder concentration: 100 nM",0.00305 ± 0.00059
same,peptide microarray binding signal,[3]; [13],0.000434 ± 2.9e-05
same,peptide microarray binding signal,[3]; [14],0.000571
same,peptide microarray binding signal,[4]; [13],0.000242 ± 6.7e-06
same,peptide microarray binding signal,[4]; [14],0.000634
SGRGKQGGKARAK [H2A 1-13 S G R G K Q G G Kac A R A K],peptide microarray binding signal,"[1]; peptide modifications: H2AK9ac, binder concentration: 50 nM",0.00348 ± 0.0001
same,peptide microarray binding signal,"[1]; peptide modifications: H2AK9ac, binder concentration: 500 nM",0.00619 ± 0.00024
same,peptide microarray binding signal,"[2]; peptide modifications: H2AK9ac, binder concentration: 10 nM",0.00251 ± 0.00014
same,peptide microarray binding signal,"[2]; peptide modifications: H2AK9ac, binder concentration: 100 nM",0.00638 ± 0.00045
same,peptide microarray binding signal,[3]; [15],0.000547 ± 2.3e-05
same,peptide microarray binding signal,[3]; [16],0.000399
same,peptide microarray binding signal,[4]; [15],0.000227
same,peptide microarray binding signal,[4]; [16],0.00075 ± 1.6e-05
SGRGKQGGKARAK [H2A 1-13 S G Rme2a G K Q G G K A R A K],peptide microarray binding signal,"[1]; peptide modifications: H2AR3me2a, binder concentration: 50 nM",0.005172 ± 5e-05
same,peptide microarray binding signal,"[1]; peptide modifications: H2AR3me2a, binder concentration: 500 nM",0.0126 ± 0.00024
same,peptide microarray binding signal,"[2]; peptide modifications: H2AR3me2a, binder concentration: 10 nM",0.00382 ± 0.0003
same,peptide microarray binding signal,"[2]; peptide modifications: H2AR3me2a, binder concentration: 100 nM",0.0113 ± 0.00033
same,peptide microarray binding signal,[3]; [17],0.00119 ± 9.3e-05
same,peptide microarray binding signal,[3]; [18],0.00143 ± 2.4e-05
same,peptide microarray binding signal,[4]; [17],0.000483 ± 1.2e-05
same,peptide microarray binding signal,[4]; [18],0.00075 ± 7.9e-06
SGRGKQGGKARAK [H2A 1-13 Sph G R G K Q G G Kac A R A K],peptide microarray binding signal,"[1]; peptide modifications: H2AS1ph H2AK9ac, binder concentration: 500 nM",0.005476 ± 3.5e-05
same,peptide microarray binding signal,"[2]; peptide modifications: H2AS1ph H2AK9ac, binder concentration: 100 nM",0.00354 ± 0.00045
same,peptide microarray binding signal,[3]; [19],0.000208 ± 2.2e-06
same,peptide microarray binding signal,[4]; [19],0.000121 ± 1.3e-06
SGRGKQGGKARAK [H2A 1-13 S G R G Kac Q G G Kac A R A K],peptide microarray binding signal,"[1]; peptide modifications: H2AK5ac H2AK9ac, binder concentration: 50 nM",0.00382 ± 4.6e-05
same,peptide microarray binding signal,"[1]; peptide modifications: H2AK5ac H2AK9ac, binder concentration: 500 nM",0.00743 ± 0.00068
same,peptide microarray binding signal,"[2]; peptide modifications: H2AK5ac H2AK9ac, binder concentration: 10 nM",0.00281 ± 0.00011
same,peptide microarray binding signal,"[2]; peptide modifications: H2AK5ac H2AK9ac, binder concentration: 100 nM",0.00815 ± 0.00019
same,peptide microarray binding signal,[3]; [20],0.00109 ± 0.00019
same,peptide microarray binding signal,[3]; [21],0.000571
same,peptide microarray binding signal,[4]; [20],0.000227 ± 4.1e-06
same,peptide microarray binding signal,[4]; [21],0.000519 ± 5.6e-06
SGRGKQGGKARAK [H2A 1-13 S G Rme2s G Kac Q G G K A R A K],peptide microarray binding signal,"[1]; peptide modifications: H2AR3me2s H2AK5ac, binder concentration: 50 nM",0.00458 ± 0.00026
same,peptide microarray binding signal,"[1]; peptide modifications: H2AR3me2s H2AK5ac, binder concentration: 500 nM",0.00562 ± 0.00037
same,peptide microarray binding signal,"[2]; peptide modifications: H2AR3me2s H2AK5ac, binder concentration: 10 nM",0.00603 ± 0.00016
same,peptide microarray binding signal,"[2]; peptide modifications: H2AR3me2s H2AK5ac, binder concentration: 100 nM",0.00461 ± 7.6e-05
same,peptide microarray binding signal,[3]; [22],0.000736
same,peptide microarray binding signal,[3]; [23],0.0012 ± 1.2e-05
same,peptide microarray binding signal,[4]; [22],0.000589 ± 9.4e-06
same,peptide microarray binding signal,[4]; [23],0.00179 ± 6.1e-05
